Reference: the supplement of paper PMC12067093, “Discovery and optimisation of a covalent ligand for TRIM25 and its application to targeted protein ubiquitination” (Chemical Science, 2025)
About 21,000 targets were measured; listed, in parts, are those with the largest changes and a random draw of the rest.

Compound: CC1Cc2ccccc2N1C(=O)C1CCCN(C1)C(=O)CCl (mixture of isomers) [TRIM25 ligand 11 (diastereomer mixture)]
Test: probe-labelled cysteine peptide fold change vs DMSO (competition) (log2 fold change); higher = less target engagement (more negative = stronger competition)
Conditions: THP-1, incubation time: 4 h
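Further: competitive chemoproteomic profiling in live THP-1 cells with an iodoacetamide desthiobiotin (IA-DTB) probe, comparing probe-labelled peptide intensities in compound-treated cells against DMSO-treated controls.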

Sequence of UniProt P78383 (P78383 whole entry): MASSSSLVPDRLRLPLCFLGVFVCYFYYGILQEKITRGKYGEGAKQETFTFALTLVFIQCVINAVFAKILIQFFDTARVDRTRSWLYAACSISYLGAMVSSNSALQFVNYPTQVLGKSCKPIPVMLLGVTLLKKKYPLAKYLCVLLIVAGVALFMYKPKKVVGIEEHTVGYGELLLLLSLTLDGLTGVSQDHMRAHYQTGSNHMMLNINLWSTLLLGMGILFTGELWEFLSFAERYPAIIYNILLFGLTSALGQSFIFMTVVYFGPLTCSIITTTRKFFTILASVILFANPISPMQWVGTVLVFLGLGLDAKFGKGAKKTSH
Sequence of UniProt P55735 (P55735 whole entry, looked up): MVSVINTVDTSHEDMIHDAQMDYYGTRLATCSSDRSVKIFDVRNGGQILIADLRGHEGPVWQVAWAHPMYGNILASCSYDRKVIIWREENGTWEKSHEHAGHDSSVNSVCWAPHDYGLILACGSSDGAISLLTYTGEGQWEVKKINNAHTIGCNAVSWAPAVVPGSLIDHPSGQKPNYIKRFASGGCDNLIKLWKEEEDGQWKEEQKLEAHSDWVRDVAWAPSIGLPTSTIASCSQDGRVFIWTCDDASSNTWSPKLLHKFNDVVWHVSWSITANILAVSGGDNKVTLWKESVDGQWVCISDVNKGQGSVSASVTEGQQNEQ
Sequence of UniProt P05141 (P05141 whole entry, looked up): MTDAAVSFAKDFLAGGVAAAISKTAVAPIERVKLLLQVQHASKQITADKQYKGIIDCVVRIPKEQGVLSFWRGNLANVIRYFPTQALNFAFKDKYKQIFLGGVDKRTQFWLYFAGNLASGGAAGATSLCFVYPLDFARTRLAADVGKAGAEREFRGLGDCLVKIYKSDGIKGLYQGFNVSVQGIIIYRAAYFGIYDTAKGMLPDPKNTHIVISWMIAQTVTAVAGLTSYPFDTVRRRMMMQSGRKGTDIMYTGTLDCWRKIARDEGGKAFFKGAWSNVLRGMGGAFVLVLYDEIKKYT
Sequence of UniProt P08047 (P08047 whole entry, looked up): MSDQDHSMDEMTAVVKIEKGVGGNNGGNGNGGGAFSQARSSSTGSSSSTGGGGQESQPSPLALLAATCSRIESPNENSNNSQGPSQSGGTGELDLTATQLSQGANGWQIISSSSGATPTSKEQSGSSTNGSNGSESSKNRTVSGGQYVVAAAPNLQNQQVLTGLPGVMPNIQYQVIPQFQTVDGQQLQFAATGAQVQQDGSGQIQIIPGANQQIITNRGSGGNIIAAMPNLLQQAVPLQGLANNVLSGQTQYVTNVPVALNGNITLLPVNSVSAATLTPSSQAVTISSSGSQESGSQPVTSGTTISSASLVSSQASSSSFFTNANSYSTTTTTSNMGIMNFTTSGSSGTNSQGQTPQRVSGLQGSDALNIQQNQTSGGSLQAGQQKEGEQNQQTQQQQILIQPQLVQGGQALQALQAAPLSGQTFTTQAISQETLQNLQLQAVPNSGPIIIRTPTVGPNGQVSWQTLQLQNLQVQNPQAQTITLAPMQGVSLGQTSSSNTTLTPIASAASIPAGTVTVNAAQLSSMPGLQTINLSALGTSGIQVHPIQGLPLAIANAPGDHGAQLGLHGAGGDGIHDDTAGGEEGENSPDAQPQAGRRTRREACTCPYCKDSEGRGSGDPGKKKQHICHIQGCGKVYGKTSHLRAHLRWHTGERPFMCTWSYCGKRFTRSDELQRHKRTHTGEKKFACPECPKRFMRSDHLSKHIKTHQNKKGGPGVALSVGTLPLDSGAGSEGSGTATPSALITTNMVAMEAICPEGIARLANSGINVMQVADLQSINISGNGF
Sequence of UniProt Q8WU76 (Q8WU76 whole entry, looked up): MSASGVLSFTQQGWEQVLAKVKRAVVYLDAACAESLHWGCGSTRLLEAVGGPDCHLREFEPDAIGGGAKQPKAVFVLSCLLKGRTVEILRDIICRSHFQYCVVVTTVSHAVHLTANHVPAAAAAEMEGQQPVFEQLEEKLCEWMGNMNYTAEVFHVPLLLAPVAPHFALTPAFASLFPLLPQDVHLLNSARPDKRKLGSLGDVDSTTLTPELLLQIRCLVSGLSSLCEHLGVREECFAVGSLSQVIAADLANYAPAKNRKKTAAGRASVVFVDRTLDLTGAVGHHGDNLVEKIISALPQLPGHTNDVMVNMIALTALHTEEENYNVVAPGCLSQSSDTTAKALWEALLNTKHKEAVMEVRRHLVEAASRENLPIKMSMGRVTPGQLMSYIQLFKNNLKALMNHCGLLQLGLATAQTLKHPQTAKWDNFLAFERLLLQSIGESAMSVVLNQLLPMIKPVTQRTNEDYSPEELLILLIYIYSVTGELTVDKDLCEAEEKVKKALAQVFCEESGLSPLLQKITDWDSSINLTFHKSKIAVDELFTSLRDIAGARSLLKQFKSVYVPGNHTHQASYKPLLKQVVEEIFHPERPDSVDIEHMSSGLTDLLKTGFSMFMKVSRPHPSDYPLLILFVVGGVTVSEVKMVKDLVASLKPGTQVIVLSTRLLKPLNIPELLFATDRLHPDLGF
Sequence of UniProt Q8NB90 (Q8NB90 whole entry, looked up): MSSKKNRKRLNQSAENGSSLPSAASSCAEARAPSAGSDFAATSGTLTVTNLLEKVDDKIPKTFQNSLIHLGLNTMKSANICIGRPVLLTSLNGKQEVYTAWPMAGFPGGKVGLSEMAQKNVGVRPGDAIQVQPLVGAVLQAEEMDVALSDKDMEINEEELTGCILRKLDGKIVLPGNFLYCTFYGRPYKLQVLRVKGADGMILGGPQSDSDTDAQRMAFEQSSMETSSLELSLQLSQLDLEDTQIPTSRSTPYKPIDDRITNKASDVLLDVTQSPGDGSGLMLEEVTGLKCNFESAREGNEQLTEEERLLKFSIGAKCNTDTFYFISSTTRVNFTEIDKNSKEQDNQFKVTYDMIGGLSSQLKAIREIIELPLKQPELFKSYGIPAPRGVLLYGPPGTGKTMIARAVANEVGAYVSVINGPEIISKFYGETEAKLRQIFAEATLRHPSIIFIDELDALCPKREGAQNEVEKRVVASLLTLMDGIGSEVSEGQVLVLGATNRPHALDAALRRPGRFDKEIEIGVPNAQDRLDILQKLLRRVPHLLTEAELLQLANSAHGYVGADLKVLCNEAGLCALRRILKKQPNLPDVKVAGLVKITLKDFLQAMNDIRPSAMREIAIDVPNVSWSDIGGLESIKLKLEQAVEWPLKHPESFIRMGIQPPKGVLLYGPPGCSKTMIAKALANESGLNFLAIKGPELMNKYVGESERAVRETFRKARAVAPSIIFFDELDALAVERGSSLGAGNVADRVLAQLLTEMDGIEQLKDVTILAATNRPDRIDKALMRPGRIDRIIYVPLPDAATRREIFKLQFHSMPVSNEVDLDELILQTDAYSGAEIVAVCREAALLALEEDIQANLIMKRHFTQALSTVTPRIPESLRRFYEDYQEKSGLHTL
Sequence of UniProt Q96RF0 (Q96RF0 whole entry, looked up): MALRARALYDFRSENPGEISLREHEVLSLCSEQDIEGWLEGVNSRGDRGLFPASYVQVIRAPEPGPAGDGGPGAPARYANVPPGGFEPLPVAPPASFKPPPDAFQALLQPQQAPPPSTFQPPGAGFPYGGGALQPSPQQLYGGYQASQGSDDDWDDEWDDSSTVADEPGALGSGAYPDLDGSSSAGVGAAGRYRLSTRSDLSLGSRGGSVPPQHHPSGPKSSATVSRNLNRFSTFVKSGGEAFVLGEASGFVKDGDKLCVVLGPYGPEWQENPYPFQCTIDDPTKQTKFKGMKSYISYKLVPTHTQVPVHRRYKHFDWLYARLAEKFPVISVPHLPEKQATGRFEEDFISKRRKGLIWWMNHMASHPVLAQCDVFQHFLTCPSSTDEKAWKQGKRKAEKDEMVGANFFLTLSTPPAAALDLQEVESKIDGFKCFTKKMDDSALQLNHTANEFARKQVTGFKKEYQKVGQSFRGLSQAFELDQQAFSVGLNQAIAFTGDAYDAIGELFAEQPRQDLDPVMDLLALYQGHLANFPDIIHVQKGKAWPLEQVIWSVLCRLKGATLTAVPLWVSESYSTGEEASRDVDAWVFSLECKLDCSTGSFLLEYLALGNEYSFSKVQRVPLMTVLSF
Sequence of UniProt Q9Y6B6 (Q9Y6B6 whole entry, looked up): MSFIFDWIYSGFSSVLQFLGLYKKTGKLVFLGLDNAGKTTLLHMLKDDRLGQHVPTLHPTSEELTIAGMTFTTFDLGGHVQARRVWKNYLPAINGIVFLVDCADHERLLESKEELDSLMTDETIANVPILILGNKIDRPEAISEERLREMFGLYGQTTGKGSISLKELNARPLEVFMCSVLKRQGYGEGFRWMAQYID
Sequence of UniProt Q12824 (Q12824 whole entry, looked up): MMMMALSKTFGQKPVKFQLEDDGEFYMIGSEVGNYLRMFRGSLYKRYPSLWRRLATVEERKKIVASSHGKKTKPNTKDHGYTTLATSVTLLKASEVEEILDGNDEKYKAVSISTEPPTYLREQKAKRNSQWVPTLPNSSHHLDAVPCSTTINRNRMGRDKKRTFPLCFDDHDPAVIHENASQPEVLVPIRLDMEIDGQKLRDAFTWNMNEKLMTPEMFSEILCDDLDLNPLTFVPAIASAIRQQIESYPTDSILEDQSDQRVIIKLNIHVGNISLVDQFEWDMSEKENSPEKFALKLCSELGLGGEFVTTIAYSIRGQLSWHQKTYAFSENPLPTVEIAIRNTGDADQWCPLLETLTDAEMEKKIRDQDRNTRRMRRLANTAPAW

Target	probe-labelled cysteine peptide fold change (10 µM)	probe-labelled cysteine peptide fold change (50 µM)
SPATA5_Q8NB90_574_VLCNEAGLCALRR (UniProt Q8NB90)	-0.161	-0.0738
SAR1B_Q9Y6B6_102_NYLPAINGIVFLVDCADHER (UniProt Q9Y6B6)	0.177	0.151
SLC4A7_Q9Y6M7_120_VQFILGTEDDDEEHIPHDLFTEMDELCYR (UniProt Q9Y6M7)	0.222	-0.577
SMARCB1_Q12824_147_NSQWVPTLPNSSHHLDAVPCSTTINR (UniProt Q12824)	-0.0549	-0.612
SEC23B_Q15437_434_GPCVSENELGVGGTSQWK (UniProt Q15437)	0.0914	0.096
SNRPB_P14678_43+45_HMNLILCDCDEFRK (UniProt P14678)	-0.0283	-0.00106
SLC25A5_P05141_257_KGTDIMYTGTLDCWR (UniProt P05141)	-0.0817	-0.062
SLC35B1_P78383_119_SCKPIPVMLLGVTLLK (UniProt P78383)	-0.942	0.0401
SCFD2_Q8WU76_507_ALAQVFCEESGLSPLLQK (UniProt Q8WU76)	0.0961	0.0426
SEC13_P55735_77_GHEGPVWQVAWAHPMYGNILASCSYDR (UniProt P55735)	-0.107	-0.123
SP1_P08047_633_KQHICHIQGCGK (UniProt P08047)	-0.185	-0.216
SNX18_Q96RF0-2_570_CNTISFATLAEIHHFHQIR (UniProt Q96RF0)	0.155	0.111
RSBN1_Q5VWQ0_671_IQLCDNDIYFIPR (UniProt Q5VWQ0)	0.00486	0.13
